Results reported in the supplement of paper PMC8728848.
This is one part of a sample in which the strongest signals are shown more often than they occur.

Legend:
Assay in all cases: glycan array binding signal (z-score within array); higher = stronger binding
Settings in all cases: glycan notation: IUPAC condensed, linker removed
[1] = target: Gal(b1-4)GlcNAc(b1-2)Man(a1-6)[GlcNAc(b1-2)Man(a1-3)]Man(b1-4)GlcNAc(b1-4)GlcNAc
Summary of the method: (§1)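 Glycan array binding is given as a within-array Z-score, which can be read as non-binding when negative. The arrays, 3228 of them, came from the Consortium for Functional Glycomics database and were retained only where the protein sequence was available. Z-scores were averaged across arrays of the same protein sequence at different concentrations or buffers and across linkers.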

[2] = target: Gal3S(b1-4)[Fuc(a1-3)]GlcNAc6S
Summary of the method: as §1

Gal6S(b1-4)Glc6S = target: Gal6S(b1-4)Glc6S
Summary of the method: as §1

[3] = target: GalNAc(a1-3)GalNAc(a1-3)Gal(a1-4)Gal(b1-4)GlcNAc
Summary of the method: as §1

[4] = target: GalNAc(b1-3)Gal(a1-6)Gal(b1-4)Glc
Summary of the method: as §1

Glc(a1-6)Glc(a1-6)Glc = target: Glc(a1-6)Glc(a1-6)Glc
Summary of the method: as §1

[5] = target: GlcNAc(b1-2)Gal(b1-3)GalNAc
Summary of the method: as §1

[6] = target: GlcNAc(b1-3)Gal(b1-4)GlcNAc(b1-2)Man(a1-3)[GlcNAc(b1-3)Gal(b1-4)GlcNAc(b1-2)Man(a1-6)]Man(b1-4)GlcNAc(b1-4)GlcNAc
Summary of the method: as §1

[7] = target: GlcNAc(b1-3)[GlcNAc(b1-6)]Gal(b1-4)GlcNAc
Summary of the method: as §1

[8] = target: GlcNAc(b1-3)[GlcNAc(b1-6)]GalNAc
Summary of the method: as §1

Kdn(a2-3)Gal(b1-3)GlcNAc = target: Kdn(a2-3)Gal(b1-3)GlcNAc
Summary of the method: as §1

[9] = target: Man(a1-2)Man(a1-2)Man(a1-3)[Man(a1-2)Man(a1-3)[Man(a1-2)Man(a1-6)]Man(a1-6)]Man(b1-4)GlcNAc(b1-4)GlcNAc
Summary of the method: as §1

[10] = target: Man(a1-2)Man(a1-3)[Man(a1-2)Man(a1-6)]Man(a1-6)[Man(a1-2)Man(a1-2)Man(a1-3)]Man
Summary of the method: as §1

[11] = target: Man(a1-3)[Man(a1-6)]Man(a1-6)[Man(a1-3)]Man
Summary of the method: as §1

[12] = target: Neu5Ac(a2-3)Gal(b1-3)GlcNAc(b1-3)Gal(b1-4)GlcNAc
Summary of the method: as §1

[13] = target: Neu5Ac(a2-3)Gal(b1-3)[Neu5Ac(a2-3)Gal(b1-4)]GlcNAc
Summary of the method: as §1

[14] = target: Neu5Ac(a2-3)Gal(b1-4)GlcNAc(b1-2)Man(a1-3)[Neu5Ac(a2-6)Gal(b1-4)GlcNAc(b1-2)Man(a1-6)]Man(b1-4)GlcNAc(b1-4)GlcNAc
Summary of the method: as §1

[15] = target: Neu5Ac(a2-3)Gal(b1-4)GlcNAc(b1-3)GalNAc
Summary of the method: as §1

[16] = target: Neu5Ac(a2-3)Gal(b1-4)GlcNAc(b1-6)GalNAc
Summary of the method: as §1

[17] = target: Neu5Ac(a2-6)Gal(b1-4)GlcNAc(b1-2)Man(a1-3)Man(b1-4)GlcNAc(b1-4)GlcNAc
Summary of the method: as §1

[18] = target: Neu5Ac(a2-6)Gal(b1-4)GlcNAc(b1-2)Man(a1-3)[Man(a1-6)]Man(b1-4)GlcNAc(b1-4)GlcNAc
Summary of the method: as §1

[19] = target: Neu5Ac(a2-6)Gal(b1-4)GlcNAc(b1-3)Gal(b1-4)GlcNAc(b1-6)[Gal(b1-3)]GalNAc
Summary of the method: as §1

[20] = target: Neu5Ac(a2-6)Gal(b1-4)GlcNAc(b1-3)GalNAc
Summary of the method: as §1

[21] = target: Neu5Ac(a2-8)Neu5Ac(a2-3)[GalNAc(b1-4)]Gal(b1-4)Glc
Summary of the method: as §1

[22] = target: Neu5Ac9Ac(a2-6)Gal(b1-4)GlcNAc
Summary of the method: as §1

[23] = target: Neu5Gc(a2-8)Neu5Gc(a2-3)Gal(b1-4)GlcNAc
Summary of the method: as §1

[24] = target: Neu5Gc(b2-6)Gal(b1-4)GlcNAc
Summary of the method: as §1

B1: UEA-I (Ulex europaeus), P22972 (protein)
chain: SDDLSFKFKNFSQNGKDLSFQGDASVIETGVLQLNKVGNNLPDETGGIARYIAPIHIWNCNTGEVASFITSFSFFMETSANPKAATDGLTFFLAPPDSPLRRAGGYFGLFEDTKDNDSSYQTVAVEFDTIGSPVNFDDPGFPHIGIDVNRVKSINAERWNKRYGLNNVANVEIIYEASSKTLTASLTYPSDQTSISVTSIVDLKEILPEWVSVGFSGGTYIGRQATHEVLNWYFTSNLINTNS
In the case of B1, the “glycan array binding signal (z-score)” value [1] is reported as -0.155, the “glycan array binding signal (z-score)” value [2] is reported as -0.212 and the “glycan array binding signal (z-score)” value (Gal6S(b1-4)Glc6S) is reported as -0.098. For the same binder, the “glycan array binding signal (z-score)” value [3] was -0.179, the “glycan array binding signal (z-score)” value [4] was -0.21 and the “glycan array binding signal (z-score)” value (Glc(a1-6)Glc(a1-6)Glc) was -0.204. The “glycan array binding signal (z-score)” value [5] was -0.195, the “glycan array binding signal (z-score)” value [6] was -0.128 and the “glycan array binding signal (z-score)” value [7] was -0.266. For the same binder, the “glycan array binding signal (z-score)” value [8] was -0.17, the “glycan array binding signal (z-score)” value (Kdn(a2-3)Gal(b1-3)GlcNAc) was -0.222 and the “glycan array binding signal (z-score)” value [9] was -0.378. For the same binder, the “glycan array binding signal (z-score)” value [10] was -0.191, the “glycan array binding signal (z-score)” value [11] was -0.125 and the “glycan array binding signal (z-score)” value [12] was -0.274. For the same binder, the “glycan array binding signal (z-score)” value [13] was -0.122, the “glycan array binding signal (z-score)” value [14] was -0.209 and the “glycan array binding signal (z-score)” value [15] was -0.22. For the same binder, the “glycan array binding signal (z-score)” value [16] was -0.243, the “glycan array binding signal (z-score)” value [17] was -0.227 and the “glycan array binding signal (z-score)” value [18] was -0.216. For the same binder, the “glycan array binding signal (z-score)” value [19] was -0.032, the “glycan array binding signal (z-score)” value [20] was -0.148 and the “glycan array binding signal (z-score)” value [21] was -0.259. For the same binder, the “glycan array binding signal (z-score)” value [22] was -0.244, the “glycan array binding signal (z-score)” value [23] was -0.238 and the “glycan array binding signal (z-score)” value [24] was -0.1.
